# Data: PubChem BioAssay (NCATS)
# Inconclusive results are not listed. Entries that show only a call come without a potency. Values without a mark were called inactive. Calls of active or inactive are those of the source. Calls follow the shape of the dose curve; as a rule, active = well fitted curve in the direction sought with a large enough effect; inconclusive = small, poorly fitted or top-dose-only effect, or another doubt; inactive = no such curve, though single readings can be large; an effect the other way counts as inactive or inconclusive.
# Key:
# CRL-7250 = normal cell line; test: Cytotoxic Profiling of Annotated Libraries Using Quantitative High-Throughput Screening (AID 1296008); conditions: Five cell lines viability, CellTiter-Glo ATP luminescence, 48-72 h; max response: active compounds read low; also: nearly all actives have a fitted effect of over 60% in size; also: potency is read from the fitted curve at half-maximal effect
# Method in brief: (§1)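 Cytotoxicity was measured as CellTiter-Glo ATP luminescence, read after 10 min at room temperature. Compound treatment of the cells lasted 48 or 72 hr at 37 degrees Celsius in a qHTS format.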
# HEK293 = test: as above; conditions: Five cell lines viability, CellTiter-Glo ATP luminescence, 48-72 h; max response: active compounds read low
# Method in brief: as §1
# HaCat [1] = test: as above; conditions: Five cell lines viability, CellTiter-Glo ATP luminescence, 48-72 h; max response: active compounds read low
# Method in brief: as §1
# KB-3-1 = test: as above; conditions: Five cell lines viability, CellTiter-Glo ATP luminescence, 48-72 h; max response: active compounds read low
# Method in brief: as §1
# NIH3T3 [2] = test: as above; conditions: Five cell lines viability, CellTiter-Glo ATP luminescence, 48-72 h; max response: active compounds read low
# Method in brief: as §1
# HACAT [3] = test: qHTS assay to identify novel small-molecules to repurpose for Merkel cell carcinoma treatment (AID 1296009); conditions: MCC and control cell lines, CellTiter-Glo viability, 72 h; at 44.8 µM (top of the series) unless noted; also: nearly all actives have a fitted effect of over 60% in size
# Method in brief: (§2)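 Cell viability measured by CellTiter-Glo following 72 hr compound treatment at 37 degree celsius, with NPC and MIPE libraries tested in 8- and 11-point concentration series.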
# NIH3T3 [4] = test: as above; conditions: MCC and control cell lines, CellTiter-Glo viability, 72 h; at 44.8 µM (top of the series) unless noted
# Method in brief: as §2
# C33A = test: Primary qHTS to identify gynecologic anti-cancer compounds using libraries of approved drugs and bioactive compounds (AID 1345084); conditions: Gynecologic cancer cell panel viability, ATPlite luminescence, 48 h; series mostly up to 57.5 µM; also: nearly all actives have a fitted effect of over 55% in size
# Method in brief: (§3)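 Luminescence from the ATPlite ATP-monitoring reagent indicates viable cell number; lower signal means cytotoxicity. Cells received compound 16 h after seeding and were exposed for 48 h across five concentrations.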
# CAOV3 = test: as above; conditions: Gynecologic cancer cell panel viability, ATPlite luminescence, 48 h; series mostly up to 57.5 µM
# Method in brief: as §3
# CASKI = test: as above; conditions: Gynecologic cancer cell panel viability, ATPlite luminescence, 48 h; series mostly up to 57.5 µM
# Method in brief: as §3
# Es-2 = test: as above; conditions: Gynecologic cancer cell panel viability, ATPlite luminescence, 48 h; series mostly up to 57.5 µM
# Method in brief: as §3
# Hek293T = test: as above; conditions: Gynecologic cancer cell panel viability, ATPlite luminescence, 48 h, control line for the selectivity index; series mostly up to 57.5 µM
# Method in brief: as §3
# JEG-3 = test: as above; conditions: Gynecologic cancer cell panel viability, ATPlite luminescence, 48 h; series mostly up to 57.5 µM
# Method in brief: as §3
# OV90 = test: as above; conditions: Gynecologic cancer cell panel viability, ATPlite luminescence, 48 h; series mostly up to 57.5 µM
# Method in brief: as §3
# PA-1 = test: as above; conditions: Gynecologic cancer cell panel viability, ATPlite luminescence, 48 h; series mostly up to 57.5 µM
# Method in brief: as §3
# HeLa = test: as above; conditions: Gynecologic cancer cell panel viability, ATPlite luminescence, 48 h; series mostly up to 57.5 µM
# Method in brief: as §3
structure (smiles),measurement,setting,value
O=C(O)c1ccc(NC(=O)[C@H](CC2CCCC2)n2cnc(C(F)(F)F)c2)nc1,max response,CRL-7250,-11.6%
same,max response,HEK293,-11%
same,outcome,HaCat [1],inactive
same,outcome,KB-3-1,inactive
same,outcome,NIH3T3 [2],inactive
same,outcome,HACAT [3],inactive
same,outcome,NIH3T3 [4],inactive
same,Potency,C33A,inactive
same,Potency,CAOV3,inactive
same,outcome,CASKI,inactive
same,Potency,Es-2,inactive
same,Potency,Hek293T,inactive
same,Potency,JEG-3,inactive
same,Potency,OV90,inactive
same,Potency,PA-1,inactive
CC(C)(O)C1CC=C(C(=O)OC[C@H]2O[C@@H](OC(=O)C3=CCC(C(C)(C)O)CC3)[C@H](O)[C@@H](O)[C@@H]2O)CC1 (some centres undefined),max response,CRL-7250,3.51%
same,max response,HEK293,1.77%
same,outcome,HaCat [1],inactive
same,max response,KB-3-1,9.42%
same,outcome,NIH3T3 [2],inactive
same,outcome,HACAT [3],inactive [at 17.4 µM]
same,outcome,NIH3T3 [4],inactive [at 17.4 µM]
same,Potency,C33A,inactive
same,outcome,CASKI,inactive
same,Potency,Es-2,inactive
same,Potency,HeLa,inactive
same,Potency,Hek293T,inactive
same,Potency,JEG-3,inactive
same,Potency,OV90,inactive
same,Potency,PA-1,inactive
COc1cc(C2OCC3(O)C(c4ccc(O[C@@H]5O[C@H](CO)[C@@H](O)[C@H](O)[C@H]5O)c(OC)c4)OCC23O)ccc1O (some centres undefined),outcome,CRL-7250,inactive
same,max response,HEK293,-0.768%
same,outcome,HaCat [1],inactive
same,max response,KB-3-1,7.65%
same,outcome,NIH3T3 [2],inactive
same,outcome,HACAT [3],inactive [at 17.4 µM]
same,outcome,NIH3T3 [4],inactive [at 17.4 µM]
same,Potency,C33A,inactive
same,Potency,CAOV3,inactive
same,outcome,CASKI,inactive
same,Potency,Es-2,inactive
same,Potency,HeLa,inactive
same,Potency,JEG-3,inactive
same,Potency,OV90,inactive
same,Potency,PA-1,inactive
CC1(C)CCC2(C(=O)O)C(O)CC3(C)C(=CCC4C5(C)CCC(OC6OC(CO)C(O)C(O)C6OC6OC(CO)C(O)C(O)C6OC6OCC(O)(CO)C6O)C(C)(C)C5CCC43C)C2C1 (centres undefined),max response,CRL-7250,-4.69%
same,max response,HEK293,-13.6%
same,outcome,HaCat [1],inactive
same,outcome,KB-3-1,inactive
same,outcome,NIH3T3 [2],inactive
same,outcome,HACAT [3],inactive [at 9.27 µM]
same,outcome,NIH3T3 [4],inactive [at 9.27 µM]
same,"activity change, negative = cytotoxicity",C33A,-3% [at 11.6 µM]
same,"activity change, negative = cytotoxicity",CAOV3,12.3% [at 11.6 µM]
same,"activity change, negative = cytotoxicity",CASKI,-10.6% [at 11.6 µM]
same,"activity change, negative = cytotoxicity",Es-2,-1.15% [at 11.6 µM]
same,"activity change, negative = cytotoxicity",Hek293T,13.1% [at 11.6 µM]
same,"activity change, negative = cytotoxicity",JEG-3,-1.43% [at 11.6 µM]
same,"activity change, negative = cytotoxicity",OV90,-4.37% [at 11.6 µM]
same,"activity change, negative = cytotoxicity",PA-1,-4.82% [at 11.6 µM]
O=[N+]([O-])c1cc(Cl)ccc1S(=O)(=O)N1CCN(Cc2ccccc2)CC1,max response,CRL-7250,-3.5%
same,max response,HEK293,-21.3%
same,outcome,HaCat [1],inactive
same,max response,KB-3-1,-13.2%
same,outcome,NIH3T3 [2],inactive
same,outcome,HACAT [3],inactive
same,outcome,NIH3T3 [4],inactive
same,Potency,C33A,inactive
same,Potency,CAOV3,inactive
same,outcome,CASKI,inactive
same,Potency,Es-2,inactive
same,Potency,HeLa,inactive
same,Potency,JEG-3,inactive
same,Potency,OV90,inactive
same,Potency,PA-1,inactive
CC(C)(O)C1CCC2(C)CCCC(C)(O)C2C1 (centres undefined),max response,CRL-7250,-27.4%
same,max response,HEK293,2.93%
same,outcome,HaCat [1],inactive
same,max response,KB-3-1,8.99%
same,outcome,NIH3T3 [2],inactive
same,outcome,HACAT [3],inactive
same,outcome,NIH3T3 [4],inactive
same,Potency,C33A,inactive
same,outcome,CASKI,inactive
same,Potency,Es-2,inactive
same,Potency,HeLa,inactive
same,Potency,Hek293T,inactive
same,Potency,JEG-3,inactive
same,Potency,OV90,inactive
same,Potency,PA-1,inactive
COc1ccc(C2OCC3C(c4cc(OC)c5c(c4)OCO5)OCC23)cc1OC (centres undefined),max response,CRL-7250,3.22%
same,max response,HEK293,1.08%
same,outcome,HaCat [1],inactive
same,max response,KB-3-1,-4.07%
same,outcome,NIH3T3 [2],inactive
same,outcome,HACAT [3],inactive [at 17.4 µM]
same,outcome,NIH3T3 [4],inactive [at 17.4 µM]
same,Potency,C33A,inactive
same,outcome,CASKI,inactive
same,Potency,Es-2,inactive
same,Potency,HeLa,inactive
same,Potency,Hek293T,inactive
same,Potency,JEG-3,inactive
same,Potency,OV90,inactive
same,Potency,PA-1,inactive
CC1CCC2(C(=O)OC3OC(CO)C(O)C(O)C3O)CCC3(C)C(=CCC4C5(C)CCC(O)C(C)(CO)C5CCC43C)C2C1(C)O (centres undefined),outcome,CRL-7250,inactive
same,max response,HEK293,-1.85%
same,outcome,HaCat [1],inactive
same,outcome,KB-3-1,inactive
same,outcome,NIH3T3 [2],inactive
same,outcome,HACAT [3],inactive [at 17.4 µM]
same,outcome,NIH3T3 [4],inactive [at 17.4 µM]
same,Potency,C33A,inactive
same,outcome,CASKI,inactive
same,Potency,Es-2,inactive
same,Potency,HeLa,inactive
same,Potency,Hek293T,inactive
same,Potency,JEG-3,inactive
same,Potency,OV90,inactive
same,Potency,PA-1,inactive
O=C(NC/C=C/CN1CCN(c2cccc(Cl)c2Cl)CC1)c1ccc(-c2ccccn2)cc1,max response,CRL-7250,-4.15%
same,Potency,HEK293,13 µM (active)
same,outcome,HaCat [1],inactive
same,max response,KB-3-1,-2.38%
same,max response,NIH3T3 [2],2.53%
same,outcome,HACAT [3],inactive
same,Potency,C33A,inactive
same,Potency,CAOV3,inactive
same,outcome,CASKI,inactive
same,Potency,Es-2,inactive
same,Potency,HeLa,inactive
same,Potency,Hek293T,inactive
same,Potency,JEG-3,inactive
same,Potency,OV90,inactive
C[C@@H]1C[C@@H](O)[C@@]23CO[C@]2(CO)C[C@@H](O)CC3[C@@]12CC(c1ccoc1)OC2=O (some centres undefined),max response,CRL-7250,-3.28%
same,max response,HEK293,0.731%
same,outcome,HaCat [1],inactive
same,outcome,KB-3-1,inactive
same,outcome,NIH3T3 [2],inactive
same,outcome,HACAT [3],inactive
same,outcome,NIH3T3 [4],inactive
same,Potency,C33A,inactive
same,outcome,CASKI,inactive
same,Potency,Es-2,inactive
same,Potency,HeLa,inactive
same,Potency,Hek293T,inactive
same,Potency,JEG-3,inactive
same,Potency,PA-1,inactive
Fc1ccccc1-c1nc2ccn(Cc3ccc(-c4ccc(C(F)(F)F)cc4C(F)(F)F)nn3)cc-2n1,max response,CRL-7250,1.68%
same,max response,HEK293,-5.52%
same,outcome,HaCat [1],inactive
same,max response,KB-3-1,-0.729%
same,max response,NIH3T3 [2],-4.04%
same,outcome,HACAT [3],inactive
same,Potency,C33A,inactive
same,Potency,CAOV3,inactive
same,outcome,CASKI,inactive
same,Potency,Es-2,inactive
same,Potency,HeLa,inactive
same,Potency,Hek293T,inactive
same,Potency,JEG-3,inactive
same,Potency,OV90,inactive
O=C(CCCCC1CCCCC1)N1CCC(c2cnc[nH]2)CC1,max response,CRL-7250,-15.2%
same,Potency,HEK293,5.8 µM (active)
same,outcome,HaCat [1],inactive
same,max response,KB-3-1,-20.1%
same,outcome,NIH3T3 [2],inactive
same,outcome,HACAT [3],inactive
same,outcome,NIH3T3 [4],inactive
same,Potency,CAOV3,inactive
same,outcome,CASKI,inactive
same,Potency,Es-2,inactive
same,Potency,HeLa,inactive
same,Potency,JEG-3,inactive
